Screening results from PubChem.
An excerpt weighted towards active compounds, which were near 2.1% of everything screened.
IL1B NFkB inh: blocks IL-1B driven NFkB nuclear translocation in HUVEC cells; inhibition, % at 2 µM; HUVEC IL-1B NFkB p65 nuclear translocation imaging; 94,000 tested, 0.43% active;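 active = inhibition above about 30% together with a positive call from visual inspection of the well image, limit read from the data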;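 note: nuclear over cytoplasmic p65 intensity ratio measured by imaging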
Measles CPE: protection of cells from measles virus. Measles virus-infected cells, CPE protection, absorbance. protection (pct of control), % at 4 µM. 140,000 tested, 1.5% active. AID 841; in the data active = protection mostly above about 24%, no sharp cut-off; inactive = mostly below about 26%
HUVEC tox IL1B: HUVEC cytotoxicity counter-screen, IL-1B stimulated; HUVEC cell count loss, Hoechst imaging; cell count reduction, % at 2 µM; 94,000 tested, 0.41% active; AID 845;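 active = cell count reduction more than 3 SD above the screen-wide mean, cut at about 70% in these data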
IL1B NFkB pot: enhances IL-1B driven NFkB nuclear translocation; HUVEC IL-1B NFkB p65 nuclear translocation imaging; activation, % at 2 µM; 94,000 tested, 0.3% active; AID 819;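 active = activation above 40%, about the mean plus 3 SD, also judged a hit on visual image review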;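 note: percent activation is computed from the nuclear over cytoplasmic p65 intensity ratio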
A number is an active result; n = inactive; x = no result given.

SMILES	IL1B NFkB inh	Measles CPE	HUVEC tox IL1B	IL1B NFkB pot
CCCC(C)C1(CC)C(=O)NC(=Nc2ccc(F)cc2)NC1=O (configuration not stated)	n	38	n	n
CCCC(C)C1(CC)C(=O)NC(=Nc2ccccc2)NC1=O (configuration not stated)	n	n	n	n
CC(C)NC(C)C(=O)C12CC3CC(CC(C3)C1)C2 (configuration not stated)	n	n	n	n
CC12CCC3C(CCC4C/C(=N/O)CCC43C)C1CCC2O (configuration not stated)	x	41	x	x
Cc1nn(Cc2ccc(Cl)cc2Cl)c(Cl)c1C(=O)Nc1ccc(OC(F)F)cc1	x	n	x	x
C/C(=N\NC(=S)Nc1ccccc1)c1c(O)n(C)c(=O)n(C)c1=O	x	n	x	x
Cc1ccccc1-n1c(C)nc2sccc2c1=O	n	n	n	n
C=CCn1c(O)c(C=NCCCOc2ccc(CC)cc2)c(=O)[nH]c1=S	n	n	n	n
CC/C(=N\Nc1ccccc1)c1c(O)n(C)c(=O)n(C)c1=O	x	28	x	x
Fc1ccc(Cn2nnnc2C(c2ccc(Cl)cc2)N2CC=C(c3ccc(F)cc3)CC2)cc1 (configuration not stated)	x	41	x	x
Fc1ccc(C2=CCN(C(c3ccc(Cl)cc3)c3nnnn3Cc3ccccc3)CC2)cc1 (configuration not stated)	x	n	x	x
